Experiments:
Experiment in all cases: PBM binding z-score (relative to random genomic background probes); higher = stronger binding; sequences stand for … in GC…GCGATTGACAGCGTAGAATGAAGG
[1] = test system: FXR:RXRa (NR concentration 270 nM, RXRa partner concentration 90 nM)
In short: (§1)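 Probes were double-stranded and carried 34-nt variable regions with direct-repeat seeds, single-nucleotide variants, half-site ablations and random human genomic background sequences, printed on custom Agilent 4×180K protein-binding microarrays. Arrays were incubated 1 h with ligand-free nuclear receptor dimers in PBS pH 7.4, 2% milk, 0.02% Triton X-100, 1 mM DTT, 0.2 mg/mL BSA and 0.4 mg/ml salmon testes DNA. Antibodies against each partner (one per run) detected binding, and scanned fluorescence was regression-normalized. Binding z-scores use the random background probes as reference.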

[2] = test system: LXRa:RXRa (NR concentration 270 nM, RXRa partner concentration 90 nM)
In short: as §1

[3] = test system: LXRa homodimer (NR concentration 270 nM)
In short: as §1

[4] = test system: LXRb:RXRa (NR concentration 270 nM, RXRa partner concentration 90 nM)
In short: as §1

[5] = test system: LXRb homodimer (NR concentration 270 nM)
In short: as §1

[6] = test system: PPARa:RXRa (NR concentration 270 nM, RXRa partner concentration 90 nM)
In short: as §1

[7] = test system: PPARg:RXRa (NR concentration 180 nM, RXRa partner concentration 90 nM)
In short: as §1

[8] = test system: PPARg:RXRa 270nM:90nM, anti-RXR (NR concentration 270 nM, RXRa partner concentration 90 nM)
In short: as §1

[9] = test system: PPARg:RXRa 30nM:10nM, anti-RXR (NR concentration 30 nM, RXRa partner concentration 10 nM)
In short: as §1

[10] = test system: PPARg:RXRa 90nM:30nM, anti-RXR (NR concentration 90 nM, RXRa partner concentration 30 nM)
In short: as §1

[11] = test system: PPARg:RXRa DBDmut IVT, anti-RXR (DBD mutation: RXRa K156A/R161A, NR concentration 270 nM, RXRa partner concentration 90 nM)
In short: as §1

[12] = test system: PPARg:RXRa IVT, anti-PPARg (NR concentration 270 nM, RXRa partner concentration 90 nM)
In short: as §1

[13] = test system: PPARg DBDmut:RXRa IVT, anti-PPARg (DBD mutation: PPARg1 K132A/R137A, NR concentration 270 nM, RXRa partner concentration 90 nM)
In short: as §1

[14] = test system: PPARg DBDmut IVT, anti-PPARg (DBD mutation: PPARg1 K132A/R137A, NR concentration 270 nM)
In short: as §1

[15] = test system: PPARg homodimer (NR concentration 180 nM)
In short: as §1

[16] = test system: PXR:RXRa (NR concentration 270 nM, RXRa partner concentration 90 nM)
In short: as §1

[17] = test system: PXR homodimer (NR concentration 270 nM)
In short: as §1

[18] = test system: RARa:RXR (NR concentration 270 nM, RXRa partner concentration 90 nM)
In short: as §1

[19] = test system: RARa homodimer (NR concentration 270 nM)
In short: as §1

[20] = test system: RARb:RXRa (NR concentration 270 nM, RXRa partner concentration 90 nM)
In short: as §1

| Sequence | PBM binding z-score [1] | PBM binding z-score [2] | PBM binding z-score [3] | PBM binding z-score [4] | PBM binding z-score [5] | PBM binding z-score [6] | PBM binding z-score [7] | PBM binding z-score [8] | PBM binding z-score [9] | PBM binding z-score [10] | PBM binding z-score [11] | PBM binding z-score [12] | PBM binding z-score [13] | PBM binding z-score [14] | PBM binding z-score [15] | PBM binding z-score [16] | PBM binding z-score [17] | PBM binding z-score [18] | PBM binding z-score [19] | PBM binding z-score [20] |
| --- | --- | --- | --- | --- | --- | --- | --- | --- | --- | --- | --- | --- | --- | --- | --- | --- | --- | --- | --- | --- |
| CGTCAAAGTTCAACTAGGGTAACGTAAAGCACGC | 7.53 | 6.47 | 4.77 | 4.43 | 2.39 | 5.32 | 5.78 | 5.97 | 2.98 | 5.07 | 1.68 | 3.83 | 0.643 | 0.081 | 3.72 | 5.46 | 6.56 | 4.56 | 1.44 | 5.37 |
| CCTACTGGGCGAAAGGTCATTGATTCCAATGCTC | 4.47 | 4.72 | 3.02 | 4.35 | 0.417 | 5.92 | 11 | 9.6 | 9.1 | 11.6 | 3.27 | 5.79 | -0.635 | -0.595 | 2.89 | 4.98 | 2.08 | 5.57 | 0.869 | 4.28 |
| AGAATGAGGTTATTATGATCAGGGAATTGCGGTC | 1.62 | 1.46 | 0.202 | 1.16 | 0.134 | 2.71 | 1.93 | 1.96 | 0.795 | 1.48 | 3.67 | 2.89 | 1.32 | 0.834 | 0.53 | 1.11 | 0.371 | 1.34 | 0.69 | 1.24 |
| GTAACGAGGGCAAGTTGATAGCAGAGTTTGATGG | 0.832 | 0.576 | -0.256 | 0.49 | 0.052 | 1.9 | 1.29 | 1.19 | 0.279 | 0.807 | 3.49 | 3.09 | 0.298 | 0.937 | 0.983 | 0.884 | 1.23 | 0.596 | 0.449 | 2.58 |
| ATCTCTAGGTAAGGATAGTTCAGTGAATGCAAAT | 0.343 | 0.874 | 0.613 | 0.271 | 0.693 | 0.427 | 0.279 | 0.182 | 0.215 | 0.134 | 1.23 | 1.1 | 0.846 | 0.942 | 0.983 | 0.619 | 0.997 | 0.17 | 1.04 | 0.741 |
| GCTGCTAGGTCTACTGATGGTCAGCTAAAGCTCG | -0.686 | -0.0634 | -0.277 | -0.896 | -0.887 | -0.691 | -0.539 | -0.623 | -0.649 | -0.834 | 0.214 | -0.311 | -1.02 | -1.38 | -1.15 | -0.901 | -1.2 | -0.701 | -0.754 | -0.132 |
| ACTATTAGTTGATACGAGGGCAACCGATAGGTTG | 0.829 | 0.48 | 0.407 | 0.266 | 0.576 | 0.327 | 0.752 | 0.283 | 0.308 | 0.272 | 0.641 | 1.17 | 1.01 | 1.4 | 0.764 | 1.34 | 0.799 | 0.922 | 0.828 | 1.28 |
